Screening data as filed in PubChem.
NS1 function inh: influenza NS1 inhibition | Potency, µM (series often up to 46.1 µM), without a hit: at the highest dose activity, positive = more growth | actives 0.4% (n = 270,000) | AID 2326; calls by dose curve; further: actives are rising curves; nearly all actives have a fitted effect of over 50% in size
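A cell-based growth assay was used: compounds that relieve NS1-induced slow growth of budding yeast raise OD600. Assay medium was yeast nitrogen base with ammonium sulphate and -URA supplement, pH 6.0, with 2% galactose.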
Pf growth 96h: P. falciparum growth inhibition at 96 hours; P. falciparum luciferase reporter growth, 96 h; Potency, µM (highest dose often 28.7 µM), for the others: at the top dose activity change, negative = inhibition, most hits filed as inhibitors; actives 6.9% (n = 320,000); AID 504834; further: on the % scale 0 is the no-effect control and ±100 the full control effect
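Compounds incubated with erythrocytes infected by luciferase-expressing P. falciparum (2% hematocrit, 0.05% parasitemia final) for 96 hours, 37 C in 5% CO2. Growth inhibition scored as decreased luciferase luminescence.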
Pf growth 48h: P. falciparum growth inhibition at 48 hours (one generation). P. falciparum luciferase growth in erythrocytes, 48 h. Potency, µM (top dose mostly 28.7 µM), for the others: top-dose activity change, negative = inhibition, usual class: inhibitors. actives 5.9% (n = 310,000); further: on the % scale 0 is the no-effect control and ±100 the full control effect
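Cell-based growth assay: transgenic P. falciparum expressing firefly luciferase, cultured in red cells within RPMI 1640 containing 0.5% w/v Albumax, 24 mM bicarbonate and gentamycin. A drop in luciferase activity indicates inhibition.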
HCV inhibitor: HCV inhibition; AID 651820; Huh7.5.1 HCVcc-Cre infection, luciferase reporter, 44 h; Potency, µM (titrated, usually from 41.8 µM), without a hit: top-dose activity change, negative = inhibition, usual class: inhibitors; actives 3.4% (n = 340,000); further: on the % scale 0 is the no-effect control and ±100 the full control effect
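Cells (1,000/well) were plated 4 h before compound, then infected with HCVcc-Cre virus (~0.5 moi). After 44 h further culture, infection was read as luciferase luminescence following a 15 min substrate incubation at room temperature.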
Vaccinia mCherry: vaccinia inhibition (mCherry reporter); Vaccinia virus mCherry reporter infection, fluorescence; Potency, µM (titrated, usually from 36.5 µM), for inactives: at the top dose activity change, negative = inhibition, most hits filed as inhibitors; actives 0.63% (n = 310,000); calls by dose curve; tested in A549 cells; further: on the % scale 0 is the no-effect control and ±100 the full control effect; nearly all actives have a fitted effect of over 35% in size
Vaccinia Venus: vaccinia inhibition (Venus reporter); Vaccinia virus Venus reporter expression, fluorescence; Potency, µM (titrated, usually from 36.5 µM), for inactives: top-dose activity change, negative = inhibition, actives largely listed as inhibitors; actives 0.46% (n = 330,000); AID 720580; calls by dose curve; tested in A549 cells; further: on the % scale 0 is the no-effect control and ±100 the full control effect; nearly all actives have a fitted effect of over 30% in size
Starred values were filed as active, the others as inactive; i = inactive; ? = inconclusive; nt = not tested or not shown; [ ] = dose if it differs, or a comment. Compounds with a hit are over-represented: about 11% of the library has one in this group of screens. Unless noted, the call rests on the fitted dose curve; in most records, active means well fitted inhibition curve with a large enough effect; inconclusive means small, poorly fitted or top-dose-only effect, or another doubt; inactive means no such curve, though single readings can be large or run the other way. Potency means the concentration at half of the fitted maximal effect.

SMILES | NS1 function inh | Pf growth 96h | Pf growth 48h | HCV inhibitor | Vaccinia mCherry | Vaccinia Venus
O=C(NCCN1CCCC1)c1ccc(Cn2c(=S)[nH]c3cc4c(cc3c2=O)OCO4)cc1 | -9% | nt | ? | ? | nt | nt
CCOC(=O)C1(CCOc2ccccc2)CCN(Cc2ccc3nonc3c2)CC1 | -4% | 10% | ? | 10µM* | -16% | -12%
CSc1nc(C)c2c(n1)N(c1ccc(F)cc1)CC2 | -10% | -14% | 9% | ? | nt | -10%
CCOC(=O)Cn1c(=O)oc2cc(S(=O)(=O)N3CCn4c3nc3ccccc34)ccc21 | -55% | 15µM* | -11% | 0% | i | -7%
COc1ccc(C2C=C(c3ccccc3)Nc3nc(NC(=O)c4ccc(C)cc4)nn32)cc1 (configuration not stated) | nt | nt | nt | nt | -20% | -13%
COC(=O)c1c(NC(=O)COc2ncnc3ccccc23)sc(C)c1C | 4% | ? | -17% | ? | 4% | -8%
CCOC(=O)CSc1cccc2cccnc12 | -33% | -25% | ? | 6.3µM* | nt | ?
Cc1cc(O)c(C(=O)/C=C/c2ccccc2)c(=O)o1 | 6% | ? | ? | -25% | 1% | 30%
CCOc1ccc(/C=C/C(=O)Nc2ccc(OC)cc2[N+](=O)[O-])cc1 | -8% | ? | 21% | -9% | nt | 0%
Cc1nc2ccccc2c(=O)n1Cc1ccco1 | 5% | -29% | 16% | ? | nt | nt
Cc1ccc(S(=O)(=O)N2[C@@H](c3ccc(F)cc3)C(C(=O)O)=CC[C@H]2c2ccc3c(c2)OCO3)cc1 | nt | 12µM* | ? | 9% | -2% | -11%
CCOC(=O)c1nnn(-c2nonc2N)c1CN1CCCC1 | -42% | 0.66µM* | -13% | 9% | i | -8%
Oc1cc2cc(CCN3CCN(c4nsc5ccccc45)CC3)c(Cl)cc2[nH]1 | nt | 11µM* | 13µM* | nt | nt | nt
C(=N\Nc1nc2ccccc2[nH]1)/c1ccccc1 | -2% | -22% | ? | -20% | -27% | -30%
CCOC(=O)c1c(-c2ccccc2Cl)cn2ccccc12 | -17% | 6% | -26% | ? | nt | nt
CCC1CCC2(CC1)NC(=O)N(CC(=O)Nc1cccc(S(=O)(=O)N(C)c3ccccc3)c1)C2=O (configuration not stated) | nt | ? | ? | 8.9µM* | nt | nt
COc1cccc(Cn2cc(S(=O)(=O)c3ccc(C)cc3)c(=O)c3cc4c(cc32)OCO4)c1 | nt | nt | nt | nt | -13% | -20%
CN(C)CCN1C(=O)C(O)=C(C(=O)c2ccco2)C1c1ccccc1F (configuration not stated) | -9% | nt | 3% | -5% | -10% | -14%
O=C(CSc1nc(-c2ccc(F)cc2)cc(C(F)(F)F)n1)NCc1ccco1 | -16% | 2.1µM* | -14% | -7% | -28% | -27%
O=C(N/N=C/c1sc(N2CCOCC2)nc1-c1ccccc1)c1ccc(O)cc1 | 2% | ? | ? | ? | -8% | 8%
CCCOc1ccc(N2C(=O)CC(NCc3cccs3)C2=O)cc1 (configuration not stated) | -6% | 5.2µM* | -1% | 9% | nt | 11µM*
COc1cccc(C(C(=O)NC(C)(C)C)N(Cc2ccc(F)cc2)C(=O)CCC(=O)Nc2cc(C)on2)c1OC (configuration not stated) | 2% | ? | 13µM* | -19% | -25% | -20%
CC(CNC(=O)CN1C(=O)CCSc2ccccc21)c1ccccc1 (configuration not stated) | -3% | -14% | -13% | 3% | -4% | -15%
CCOC(=O)c1ccc(N2C(=O)C3C(C2=O)C(C(=O)c2ccc(Cl)cc2)N2CCCC32)cc1 (configuration not stated) | -11% | 17% | 13µM* | -28% | -17% | -5%
CCc1ccc(NC(=S)NC2CC3CCCC(C2)N3Cc2cccs2)cc1 (configuration not stated) | -2% | 2.1µM* | ? | 7.9µM* | ? | -24%
SMILES | NS1 function inh | Pf growth 96h | Pf growth 48h | HCV inhibitor | Vaccinia mCherry | Vaccinia Venus
O=C(NCCCN1CCOCC1)c1ccc(Cl)cc1[N+](=O)[O-] | 1% | 6% | 36% | 1% | nt | nt
O=C(NCC1CCCO1)C(=Cc1cccc([N+](=O)[O-])c1)C(=O)NCC1CCCO1 (configuration not stated) | -3% | 13µM* | ? | ? | 13µM* | ?
CCOc1cc(N2CCOCC2)c(OCC)cc1NC(=O)Cc1ccccc1 | 1% | ? | ? | 1% | -14% | -18%
CCCCCc1c2c(cc(O)c1C(=O)O)OC(=O)c1cc(C(=O)CCCC)c(OC)cc1O2 | nt | nt | nt | 0.5µM* | -10% | -8%
CN1CCc2nc3sc(C(=O)Nc4ccccc4OC(F)(F)F)c(N)c3cc2C1 | nt | nt | nt | nt | -15% | -19%
O=C(NCCCN1CCCC1)c1ccc2c(Cl)c3c(nc2c1)CCCC3 | nt | -17% | -5% | 11µM* | -17% | ?
CCc1ccc(C2C(C(C)=O)=C(C(=O)OC)Nc3nnnn32)cc1 (configuration not stated) | 6% | 5.2µM* | -17% | -1% | -19% | -15%
O=C(C1CCN(S(=O)(=O)c2cccnc2)CC1)N1CCN(C2CCCC2)CC1 | -1% | 10µM* | 0% | 2% | nt | -11%
C=CC[C@H](CC(=O)N(CCO)Cc1ccccc1)C(=O)NC[C@H](OC(=O)[C@@H](CC=C)Cc1ccc(F)cc1)c1ccccc1 | nt | nt | nt | ? | ? | 11µM*
NC(=O)c1ccc(NC(=O)COC(=O)/C=C/c2cn(-c3ccccc3)nc2-c2cccnc2)cc1 | 14% | 4% | -18% | -1% | -14% | -6%
COc1cc(CCCN2C(=S)NC[C@@H]2Cc2ccccc2)cc(OC)c1OC | -6% | -11% | -16% | ? | -7% | -18%
COc1cccc(Nc2nc(-c3sc(NC(=O)c4ccco4)nc3C)cs2)c1 | 11% | 13µM* | ? | ? | ? | ?
O=C(Cc1cccs1)Nc1nc2c(s1)CCCC2 | -32% | 6% | 43% | ? | nt | nt
CCn1c(C)cc(/C=C2/SC(=O)N(CC(=O)N3CCCC3)C2=O)c1C | 8% | 47% | -12% | ? | -4% | -2%
COc1ccc(CNC(=O)c2cc(S(=O)(=O)N3CCCCC3)ccc2Cl)cc1OC | nt | nt | nt | 11µM* | i | -20%
CCN(Cc1ccccc1)S(=O)(=O)c1ccc(C(=O)N2CCN(c3nc4ccccc4s3)CC2)cc1 | 5% | -6% | 0% | 10µM* | -22% | -23%
O=C(CCCC(=O)N(c1ccc2c(c1)OCCO2)C(C(=O)NC1CCCCC1)c1ccc(Cl)cc1)Nc1ccccn1 (configuration not stated) | 3% | ? | ? | 13% | -5% | -3%
NC(=O)c1nn(-c2ccccc2)nc1NC(=O)CN1CCCC1 | -5% | 0% | -1% | 9% | -5% | -14%
COc1ccc(C2=NOC(Cn3nc(-c4ccccc4)cc3C(=O)NCc3cccs3)C2)cc1 (configuration not stated) | nt | nt | nt | ? | -13% | -17%
